Screens (PubChem)
ELG1 repair inh: qHTS screen for small molecules that inhibit ELG1-dependent DNA repair in human embryonic kidney (HEK293T) cells expressing luciferase-tagged ELG1; HEK293T ELG1-luciferase reporter, luminescence, 16 h; DNA damage induced by 5-fluorouridine; Potency, µM (titrated, usually from 46.1 µM), for inactives: at the highest dose activity change, negative = inhibition, most hits filed as inhibitors; actives 2.3% (n = 330,000); AID 504467, 2011; also: potency is read from the fitted curve at half-maximal effect; nearly all actives have a fitted effect of over 55% in size
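DMSO vehicle served as the neutral condition. Each well held 2,000 cells given 5-fluorouridine plus compound; after 16 hr at 37 °C/5% CO2, ONE-Glo was added and luciferase measured 30 min later.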
IL-1B inflam inh: qHTS for Inhibitors of Inflammasome Signaling: IL-1-beta AlphaLISA Primary Screen; activity change, % at 57.5 µM; THP-1 LPS/ATP IL-1B secretion, AlphaLISA, 16 h; active compounds read low; actives 4.7% (n = 360,000); in the data active = activity change below about -50%; inconclusive = mostly about -30% to -49%
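THP-1 cells pretreated 1 hr with compounds (up to 57.5 uM final), then stimulated with LPS (250 ng/mL final) plus ATP (1.25 mM final); secreted IL-1B measured by AlphaLISA after 16 hr, decreased signal indicating inhibition.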
HT1080 IDH1KD tx: qHTS for induction of synthetic lethality in tumor cells producing 2HG: qHTS for the HT-1080-IDH1KD cell line | HT-1080 IDH1 knockdown viability, ATP luminescence, 48 h | Potency, µM (doses to about 46.1 µM), without a hit: top-dose activity, negative = toxicity, usual class: cytotoxic | actives 2% (n = 360,000) | AID 686971, 2013;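 also: potency is read from the fitted curve at half-maximal effect; 0% = DMSO wells and -100% = cell-free medium wells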
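Knockdown cells (IDH1KD HT-1080) received compounds 2 h after plating at 750 cells/well and were kept 48 h at 37 °C in 5% FBS RPMI. A CellTiter-Glo luminescence read gave % activity for curve fitting.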
TDP1 cell CPT: qHTS for Inhibitors of human tyrosyl-DNA phosphodiesterase 1 (TDP1): qHTS in cells in presence of CPT | actives 12% (n = 420,000) | Potency, µM (highest dose often 46.2 µM), for inactives: at the highest dose activity change, negative = growth inhibition, usual class: inhibitors | chicken DT40 Tdp1-/-;hTDP1 cells + 20 nM CPT, ATP luminescence, 48 h | AID 686979, 2013; also: potency is read from the fitted curve at half-maximal effect; nearly all actives have a fitted effect of over 55% in size
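Chicken DT40 Tdp1-/- cells stably complemented with human TDP1 were seeded at 400 cells/well in medium containing 20 nM camptothecin, exposed to pin-transferred compounds, and grown at 37 °C for at least 48 hr. Viability was read as ATP luminescence.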
HT1080NT lethal: qHTS for induction of synthetic lethality in tumor cells producing 2HG: qHTS for the HT-1080-NT fibrosarcoma cell line; Potency, µM (highest dose often 46.1 µM), inactives show at the top dose activity, negative = less viability, most hits filed as cytotoxic; AID 686970, 2013; HT-1080-NT fibrosarcoma viability, CellTiter-Glo ATP luminescence, 48 h; actives 1.6% (n = 360,000);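 also: NT is the 2HG producing partner of a matched IDH1 knockdown line; potency is read from the fitted curve at half-maximal effect; 0% = DMSO-treated cells and -100% = media-only wells without cells; nearly all actives have a fitted effect of over 55% in size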
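Luminescent CellTiter-Glo readout after 48 hours of compound exposure at 37 degrees C defined viability of HT-1080-NT cells. Activity was normalized to DMSO wells and cell-free media wells; concentration-response curves were fitted and assigned curve classes.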
TDP1 cell noCPT: qHTS for Inhibitors of human tyrosyl-DNA phosphodiesterase 1 (TDP1): qHTS in cells in absence of CPT; DT40 Tdp1-/- hTDP1 cells, no CPT, ATP luminescence, 48 h; Potency, µM (series often up to 46.2 µM), for the others: top-dose activity change, negative = growth inhibition, hits mostly inhibitors; actives 15% (n = 420,000); AID 686978, 2013; also: potency is read from the fitted curve at half-maximal effect; nearly all actives have a fitted effect of over 55% in size
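No-CPT arm: Tdp1-/-;hTDP1 DT40 cells (400/well) plus compounds, incubated ≥48 hr at 37 °C. Readout CellTiter-Glo luminescence.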
Active calls of the source: *; ? = inconclusive; / = no result shown; [ ] = remark or other dose. This is a sample that favours compounds with a hit; in the whole collection about 19% have one here. Unless noted, calls follow the shape of the dose curve; as a rule, active = well fitted curve in the direction sought with a large enough effect; inconclusive = small, poorly fitted or top-dose-only effect, or another doubt; inactive = no such curve, though single readings can be large; an effect the other way counts as inactive or inconclusive. Unless noted, % is scaled to controls: 0 for no effect and ±100 for the full control effect.

SMILES	ELG1 repair inh	IL-1B inflam inh	HT1080 IDH1KD tx	TDP1 cell CPT	HT1080NT lethal	TDP1 cell noCPT
O=C(COC(=O)c1ccc(NS(=O)(=O)c2cccs2)cc1O)NCc1ccccc1	-5.6%	40.1	3.66µM*	4.61µM*	2.59µM*	3.26µM*
COc1ccccc1-c1cncnc1Nc1ccc(F)cc1	/	/	/	7.0%	/	-11.4%
O=C1Cc2ccccc2C(=O)N1c1cccc(Cl)c1	-3.1%	12.0	5.2%	-27.0%	11.1%	-28.5%
O=C1c2ccccc2[C@@H]2C[C@@H](O)[C@H](Nc3cccc(C(F)(F)F)c3)CCN12	-19.7%	?	-2.3%	23.1µM*	-2.5%	?
CCOC(=O)c1cc(-c2ccc(F)cc2)n(CC(=O)NC2CCCCC2)c1C	/	/	/	-26.4%	/	?
CCc1nc2c(OCCOc3ccccc3)cccn2c1N(C)C(=O)c1ccc(C)cc1	/	0.0	-15.5%	?	-13.7%	?
CC(NC(=O)c1ccc(NC(=O)CC2SC(N3CCCC3)=NC2=O)cc1)c1ccccc1 (centres undefined)	15.2%	0.1	16.6%	-2.3%	0.4%	-2.1%
COc1ccc(CC(=O)Nc2cccc(-c3nnc(-c4cccc(C)c4)o3)c2)cc1OC	2.91µM*	-6.2	-22.0%	?	-1.1%	23.1µM*
Cc1ccc(S(=O)(=O)n2cnc3cc([N+](=O)[O-])ccc32)cc1C	8.0%	17.7	2.5%	-13.1%	6.3%	-25.0%
CCOc1ccc(NC(=O)c2c(NC(=O)c3ccco3)sc3c2CCC(C(C)(C)C)C3)cc1 (centres undefined)	/	/	/	-6.6%	/	2.3%
Cc1ccc(S(=O)(=O)N2CCOC2CNC(=O)C(=O)NCc2ccc(Cl)cc2)cc1 (centres undefined)	23.1µM*	0.0	-4.1%	?	-4.9%	20.6µM*
O=C(COc1ccc(-n2cnnn2)cc1)Nc1ccc(F)c(F)c1	-1.0%	-12.6	9.6%	-29.8%	3.6%	-23.3%
CN(C)c1ccc(/C=N/NC(=O)C2CC2c2ccccc2)cc1 (centres undefined)	3.1%	-30.0	-22.8%	-26.8%	7.0%	-26.1%
Cc1ccccc1N1CCN(C2CCCN(C(=O)CSc3ccccn3)C2)CC1 (centres undefined)	/	8.2	0.8%	?	4.3%	?
CC(=O)c1ccc(NC(=O)c2ccc(-n3cnnc3)cc2)cc1	/	/	/	-13.4%	/	-6.0%
O=C(C[C@@H]1CC[C@H](NS(=O)(=O)c2ccccc2F)[C@@H](CO)O1)NCCCN1CCOCC1	/	0.0	27.4%	7.3%	22.7%	3.4%
O=C1CCCCC1(c1ccccc1)c1ccccc1	/	28.9	14.2%	-18.4%	7.1%	-13.2%
COc1ccc2[nH]c3c(N4CCC(O)(c5cccc(C(F)(F)F)c5)CC4)ncnc3c2c1	?	-14.6	20.6µM*	20.6µM*	?	20.6µM*
CCc1nnc2c3ccccc3nc(Nc3ccc(F)c(Cl)c3)n12	/	/	/	18.4µM*	/	18.4µM*
COc1cc2c(cc1NC(=O)CN(C)Cc1ccc(OC)c(OC)c1)oc1ccccc12	14.6µM*	-24.7	?	16.4µM*	?	16.4µM*
CC(=O)N(c1ccccc1C)S(=O)(=O)c1ccc(Cl)cc1	-19.2%	63.0	-22.9%	?	-15.2%	-14.8%
Clc1ccc2c(c1)-c1c(cnc3cc(-c4ccccc4)nn13)CO2	/	/	/	-16.4%	/	-14.0%
Cc1ccccc1-n1nc(C)c2cc(C(=O)N3CCN(S(=O)(=O)c4ccc(Cl)cc4)CC3)sc21	?	-24.6	-1.9%	?	-0.1%	?
CCCCC(=O)N(C)c1c(CC)nc2c(OCCOc3ccccc3)cccn12	/	-26.9	0.0%	18.4µM*	-0.3%	25.9µM*
CC(C)(C)CC(C)(C)NCC(O)COc1ccc2c(c1)CCC2 (centres undefined)	/	-75.1*	?	?	20.6µM*	23.1µM*
SMILES	ELG1 repair inh	IL-1B inflam inh	HT1080 IDH1KD tx	TDP1 cell CPT	HT1080NT lethal	TDP1 cell noCPT
COc1ccc(CCNC(=O)c2ccc3c(c2)CCN3S(=O)(=O)c2ccccc2)cc1	/	/	/	3.66µM*	/	20.6µM*
CC1=C(C)CS(=O)N(S(=O)(=O)c2ccccc2)C1 (centres undefined)	?	-50.5*	?	23.1µM*	?	10.3µM*
O=C(CN1C(=O)NC2(CCc3ccccc32)C1=O)Nc1ccccc1C(F)(F)F (centres undefined)	23.0%	-10.4	-2.7%	-7.1%	-10.5%[9.24 µM]	3.5%
O=C(CCN1C(=O)C2CC=CCC2C1=O)Nc1nc(-c2ccc(F)c(F)c2)cs1 (centres undefined)	?	-0.6	-8.2%	13µM*	-8.9%	-19.0%
c1ccc(Nc2cccc(Nc3ccccc3)n2)cc1	?	?	?	-18.3%	-22.6%	-25.9%
COc1ccc(-n2c(SCCC#N)nnc2-c2cc(Cl)ccc2OC)cc1Cl	4.6%	30.1	29.1µM*	?	?	16.4µM*
COc1ccc(CN(C(=O)c2ccc(-c3ccccc3)[nH]2)C(C(=O)NC(C)(C)C)c2ccncc2)cc1 (centres undefined)	?	-83.3*	14.6µM*	?	-21.6%	?
COc1cccc(CN2CCN(Cc3ccccc3C(F)(F)F)CC2)c1	9.5%	-4.7	-24.1%	-36.2%	-13.2%	?
COc1ccc(OC)c(CN2CCC(Cc3ccccc3)CC2)c1	-12.9%	-7.1	-11.3%	?	?	16.4µM*
COc1ccc(NC(=O)CN(c2ccc(C(C)C)cc2)S(=O)(=O)c2c(C)noc2C)cc1OC	?	19.0	2.0%	?	-2.8%	?
COc1ccc(C2/C=C\CN(C(=O)Nc3ccc(C(F)(F)F)cc3)CC(=O)N2Cc2ccc(F)cc2)cc1 (centres undefined)	-29.4%	0.0	?	14.6µM*	?	13µM*
COc1ccccc1N1CCN(CC(O)COc2ccc(C)cc2C(C)(C)C)CC1 (centres undefined)	/	/	/	?	/	18.4µM*
